{"source": "ChEMBL document CHEMBL3988442", "about": "“University of Dundee, Small-Polar-MMV Screening Library” (2021)"}
{"biological_target": "AMP-activated protein kinase, AMPK (Homo sapiens) (UniProt P54646+O43741+P54619+Q9UGJ0+Q9Y478+Q13131+Q9UGI9)", "assay": "AMP-dependent Kinase enzyme assay. An in vitro enzyme assay that detects ADP turnover that is directly proportional to AMPK activity. This uses naive AMPK that is activated during the assay with MK-8722", "assay_type": "functional", "design": "scale not given: direction of the effect not stated beside the values", "conditions": "30 µM", "units": {"Percent Effect": "%"}}
{"smiles": "N#CC1(NC(=O)CN2CCc3c(ncn3C3CC3)C2)CCCC1", "Percent Effect": -7.46}
{"smiles": "Cc1cc(C)c2c(NCc3nncn3C3CCCCC3)ncnc2n1", "Percent Effect": -0.11}
{"smiles": "COc1c(C(=O)NC(C)Cc2ccccc2Cl)c(C)nn1C", "note": "(centres undefined)", "Percent Effect": 0.464}
{"smiles": "CC(C)OCCS(=O)(=O)N1CCN(Cc2ccco2)CC1", "Percent Effect": -2.52}
{"smiles": "Cc1csc(NC(=O)NCCCN2CCC(C(N)=O)CC2)n1", "Percent Effect": 1.03}
{"smiles": "Cc1ccc(-c2noc(Cn3nc(C(N)=O)ccc3=O)n2)cc1", "Percent Effect": 5.62}
{"smiles": "COc1ccc(CC2(CO)CCN(c3cc(C(N)=O)ccn3)CC2)cc1", "Percent Effect": 8.7}
{"smiles": "COc1ccc(C2CN(c3ncccn3)CCN2C(C)=O)cc1", "note": "(centres undefined)", "Percent Effect": 21.2}
{"smiles": "Cc1nn(C)c2nc(N3CCCCC3c3ccc(F)cc3)sc12", "note": "(centres undefined)", "Percent Effect": 3.9}
{"smiles": "CC(=O)N[C@H]1CN(S(=O)(=O)N(C)Cc2ccccc2)C[C@@H]1C1CC1", "Percent Effect": 1.32}
{"smiles": "CCN(Cc1ccoc1)C(=O)Nc1ccccc1CN(C)C(C)=O", "Percent Effect": 2.94}
{"smiles": "Cc1noc(C)c1C(=O)N(C)C(C)c1cccnc1", "note": "(centres undefined)", "Percent Effect": -4.48}
{"smiles": "COc1ccc(Cc2nnc(NC(=O)C3CC34CCC4)s2)cc1OC", "note": "(centres undefined)", "Percent Effect": 4.1}
{"smiles": "O=C(NCc1nnc2n1CCC2)c1cn(-c2ccccc2Br)nn1", "Percent Effect": 12}
{"smiles": "CC1CCCN(c2ncc(-c3ccccc3F)c(-c3nccn3C)n2)C1", "note": "(centres undefined)", "Percent Effect": 9.01}
{"smiles": "CCCn1cc(NC(=O)c2cccc(CN3CC=CC3)c2)nn1", "Percent Effect": 3.97}
{"smiles": "CN1CCN(CC2(O)CCCN(S(=O)(=O)c3cn[nH]c3)CC2)CC1", "note": "(centres undefined)", "Percent Effect": 13}
{"smiles": "Cc1ccc(OCC(=O)N2CCOCC(O)(CN3CCCC3)C2)cc1C", "note": "(centres undefined)", "Percent Effect": 8.56}
{"smiles": "CCN1CCN(c2ncnc3c2CCN(C(=O)C2CC2)C3)CC1", "Percent Effect": -7.12}
{"smiles": "COCc1cccc(NC(=O)NCCCN(C)S(C)(=O)=O)c1", "Percent Effect": -1.69}
{"smiles": "CCn1cnnc1CCNc1nc(C)cc(C)c1C#N", "Percent Effect": -7.29}
{"smiles": "COc1cc(Br)c(S(=O)(=O)NC(=O)C(C)OC)cc1OC", "note": "(centres undefined)", "Percent Effect": -6.43}
{"smiles": "CC(C)c1nc(CSc2nnc(-c3cccs3)n2CC(N)=O)no1", "Percent Effect": -6.28}
{"smiles": "Cc1nc(N)c2ccc(C3CCCN3)nc2n1", "note": "(centres undefined)", "Percent Effect": 10.9}
{"smiles": "CCCNC(=O)CNC(=O)CC1CCCc2cc(OC)ccc21", "note": "(centres undefined)", "Percent Effect": -4.21}
{"smiles": "Cc1cc(=O)n2nc(Oc3ccc(F)c(F)c3)sc2n1", "Percent Effect": -9.97}
{"smiles": "O=C(NCC(O)c1cccc(F)c1)C1CCN(C2CCCCC2)CC1", "note": "(centres undefined)", "Percent Effect": -10}
{"smiles": "Cc1ccccc1C(=O)NC[C@@H]1CCN(C(=O)C2(O)CCCC2)C[C@H]1O", "Percent Effect": 2.29}
{"smiles": "CN(C)c1cccc(C(=O)Nc2cnn(Cc3ccncc3)c2)c1", "Percent Effect": -4.34}
{"smiles": "CN(CCc1ccccc1)Cc1c(C2CCOCC2)[nH]c2ncccc12", "Percent Effect": 11.1}
{"smiles": "CN(CCCc1cnn(C)c1)Cc1cc2n(n1)CCCN(C)C2", "Percent Effect": -6.92}
{"smiles": "CCCOC1CCCN(c2ncnc3c2CCN(C(=O)C2CC2)C3)C1", "note": "(centres undefined)", "Percent Effect": 3.46}
{"smiles": "Cc1cc(C(=O)NCCN2CCCCC2)nn1C(C)(C)C", "Percent Effect": 24.9}
{"smiles": "CC(C)(C)c1nc(CNc2cc3c(cc2Cl)NC(=O)CO3)no1", "Percent Effect": 2.92}
{"smiles": "Cc1noc(OCC(=O)N2CCCCC2C)n1", "note": "(centres undefined)", "Percent Effect": -1.69}
{"smiles": "CC(NC(=O)C1CC1)C(=O)N(C)Cc1ccsc1", "note": "(centres undefined)", "Percent Effect": -1.9}
{"smiles": "O=C(NCC1CCOC1)c1cc(-c2cccc(Cl)c2)[nH]n1", "note": "(centres undefined)", "Percent Effect": 7.17}
{"smiles": "Cc1ccc(-c2cc(C(=O)N(C)Cc3noc4c3CCCC4)[nH]n2)s1", "Percent Effect": -10.3}
{"smiles": "Cc1cc(=O)n2nc(Oc3cccc(C(N)=O)c3)sc2n1", "Percent Effect": -11.1}
